Drawing on PubChem BioAssay (Tox21), this text covers outcome for 38 compounds.

Each structure is given as a SMILES string. Results filed as inconclusive are left out. Calls of active or inactive are those of the source. Unless noted, calls follow the shape of the full dose curve.

A short description of the first assay: qHTS assay to identify small molecule antagonists of the vitamin D receptor (VDR) signaling pathway - cell viability counter screen (AID 743225; active = well fitted cell-killing curve with a large enough effect in the repeat runs; also: nearly all actives have a fitted effect of over 50% in size). The following applies: VDR-bla HEK293T viability, CellTiter-Glo luminescence, 16 h; series mostly up to 61 µM. The gist of the method:
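Luminescent cell viability (CellTiter-Glo) in VDR-bla HEK 293T cells after 16 h compound exposure at 37C in the presence of 3 nM final 1-alpha,25-dihydroxy vitamin D3.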
For orientation: Quantitative high-throughput screening tests each substance at several concentrations.
`Cc1onc(-c2c(Cl)cccc2Cl)c1C(=O)Cl`: the compound was called inactive. On the same count and under the same terms, the value for `N[C@H](C(=O)O)[C@@H](O)c1ccc(O)c(O)c1` was “inactive”; that for `CC(C#N)(CCC(=O)O)N=NC(C)(C#N)CCC(=O)O` (centres undefined) was “inactive”. Still for that read-out and setting: next, `C=CN1CCCCCC1=O`: “inactive”; `CC[N+](CC)(CC)CCOc1cccc(OCC[N+](CC)(CC)CC)c1OCC[N+](CC)(CC)CC`: “inactive”. The same measure, in the same setting: the value for `CC(C)(N)C#N` was “inactive”; that for `OCCCCCO` was “inactive”. As for `C=CCOCC(O)CO` (centres undefined), the outcome was inactive. Still for that read-out and setting: next, `CC(=O)O[C@@]12CO[C@@H]1C[C@H](O)[C@@]1(C)C(=O)[C@H](O)C3=C(C)[C@@H](OC(=O)[C@H](O)[C@@H](NC(=O)OC(C)(C)C)c4ccccc4)C[C@@](O)([C@@H](OC(=O)c4ccccc4)[C@H]21)C3(C)C`: “inactive”; `CC(C)(C)C(=O)c1ccccc1`: “inactive”. On the same count and under the same terms, the value for `CCN[C@H]1C[C@H](C)S(=O)(=O)c2sc(S(N)(=O)=O)cc21` was “inactive”; that for `C[N+]12CCC(CC1)C(OC(=O)C(O)(c1ccccc1)c1ccccc1)C2` (centres undefined) was “inactive”; that for `c1coc(CNc2ncnc3nc[nH]c23)c1` was “inactive”. Consider `CCCn1cc[n+](C)c1C`, for which the result was inactive. The same measure, in the same setting: next, `O=C(c1ccccc1)C1(O)CCCCC1`: “inactive”; `Nc1ccncc1N`: “inactive”.

Consider `C=COC(=O)C(C)(CC)CCC(C)C` (centres undefined), for which the call was inactive. With `CC(=O)Oc1cccc(C)c1`, the result was inactive. The same measure, in the same setting: next, `CN(C)CCCN(C)CCCN(C)C`: “inactive”. Still for that read-out and setting: next, `Cc1ncc(COP(=O)(O)O)c(C=O)c1O`: “inactive”.

Consider `CCCc1ncc(C[n+]2ccccc2C)c(N)n1`, for which the outcome was inactive.

Turning to `CC1=NS(=O)(=O)c2cc(Cl)ccc2N1`, the result was inactive. Same read-out and setting: next, `COc1ccnc(CS(=O)c2nc3cc(OC(F)F)ccc3[nH]2)c1OC` (centres undefined): “inactive”; `C=C(C)C(=O)OCC(O)CO` (centres undefined): “inactive”; `CCN(C=O)CC`: “inactive”. Turning to `COc1cc(-c2ccc(=O)[nH]n2)ccc1OC(F)F`, the result was inactive.

Consider `CC(C)(CCC(=O)O)C(=O)O`, for which the result was inactive.

As to `Cc1ccc(C(=O)Nc2ccc(S(=O)(=O)O)c3cc(S(=O)(=O)O)cc(S(=O)(=O)O)c23)cc1NC(=O)c1cccc(NC(=O)Nc2cccc(C(=O)Nc3cc(C(=O)Nc4ccc(S(=O)(=O)O)c5cc(S(=O)(=O)O)cc(S(=O)(=O)O)c45)ccc3C)c2)c1`, the compound was called inactive. For `Cc1nc(C2CCCCC2)c(-c2ccc(S(N)(=O)=O)c(F)c2)o1`, the call was inactive. Same read-out and setting: the value for `COc1cc(C)nc(-n2nc(C)cc2OC)n1` was “inactive”; that for `Cc1coc2ccccc2c1=O` was “inactive”.

The next assay can be described thus: qHTS assay to identify small molecule agonists of the NFkB signaling pathway - cell viability counter screen (AID 1159515). Also: nearly all actives have a fitted effect of over 55% in size. The following applies: NFkB-bla ME-180 viability, CellTiter-Glo luminescence, 5 h; series mostly up to 61 µM. The gist of the method:
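Multiplexed viability readout: after the 5 hr compound exposure and 1.5 hr FRET substrate step, CellTiter-Glo reagent went into the same NFkB-bla ME-180 wells; ATP luminescence was measured after 30 min at room temperature.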
As for `CC1=NN(c2cccc(S(=O)(=O)O)c2)C(=O)C1`, the result was inactive.

Turning to `Cc1onc(-c2c(Cl)cccc2Cl)c1C(=O)Cl`, the call was inactive. Still for that read-out and setting: next, `N[C@H](C(=O)O)[C@@H](O)c1ccc(O)c(O)c1`: “inactive”. Same read-out and setting: next, `C1CCC2=NCCCN2CC1`: “inactive”. On the same count and under the same terms, next, `CC(C#N)(CCC(=O)O)N=NC(C)(C#N)CCC(=O)O` (centres undefined): “inactive”; `C=CN1CCCCCC1=O`: “inactive”; `CC[N+](CC)(CC)CCOc1cccc(OCC[N+](CC)(CC)CC)c1OCC[N+](CC)(CC)CC`: “inactive”. Take `CC(C)(N)C#N`: the compound was called inactive. Still for that read-out and setting: next, `OCCCCCO`: “inactive”.

On to `C=CCOCC(O)CO` (centres undefined), for which the call was inactive.

`CC(=O)O[C@@]12CO[C@@H]1C[C@H](O)[C@@]1(C)C(=O)[C@H](O)C3=C(C)[C@@H](OC(=O)[C@H](O)[C@@H](NC(=O)OC(C)(C)C)c4ccccc4)C[C@@](O)([C@@H](OC(=O)c4ccccc4)[C@H]21)C3(C)C`: the call was inactive. Take `CC(C)(C)C(=O)c1ccccc1`: the compound was classed as inactive.

As for `CCN[C@H]1C[C@H](C)S(=O)(=O)c2sc(S(N)(=O)=O)cc21`, the compound was called inactive.

In the case of `C[N+]12CCC(CC1)C(OC(=O)C(O)(c1ccccc1)c1ccccc1)C2` (centres undefined), the call was inactive. Turning to `c1coc(CNc2ncnc3nc[nH]c23)c1`, the compound was classed as inactive. The same measure, in the same setting: next, `NC(=O)Cc1cccc2ccccc12`: “inactive”; `CCCn1cc[n+](C)c1C`: “inactive”. On the same count and under the same terms, next, `O=C(c1ccccc1)C1(O)CCCCC1`: “inactive”; `Nc1ccncc1N`: “inactive”; `C=COC(=O)C(C)(CC)CCC(C)C` (centres undefined): “inactive”. The same measure, in the same setting: next, `CC(=O)Oc1cccc(C)c1`: “inactive”; `CN(C)CCCN(C)CCCN(C)C`: “inactive”.

As to `O=S(=O)(O)c1cc(O)c(O)c(S(=O)(=O)O)c1`, the call was inactive. The same measure, in the same setting: the value for `Cc1ncc(COP(=O)(O)O)c(C=O)c1O` was “inactive”; that for `O=CN(CCO)CCO` was “inactive”. Same read-out and setting: next, `CCCc1ncc(C[n+]2ccccc2C)c(N)n1`: “inactive”; `CC1=NS(=O)(=O)c2cc(Cl)ccc2N1`: “inactive”; `CCOCC(C)O` (centres undefined): “inactive”. Same read-out and setting: the value for `COc1ccnc(CS(=O)c2nc3cc(OC(F)F)ccc3[nH]2)c1OC` (centres undefined) was “inactive”. Consider `C=C(C)C(=O)OCC(O)CO` (centres undefined), for which the result was inactive. Same read-out and setting: the value for `CCN(C=O)CC` was “inactive”. Still for that read-out and setting: the value for `C[C@@H]1CCC[C@H](C)N1` was “inactive”; that for `COc1cc(-c2ccc(=O)[nH]n2)ccc1OC(F)F` was “inactive”.

Regarding `CC(C)(CCC(=O)O)C(=O)O`, the compound was called inactive.

Take `Cc1ccc(C(=O)Nc2ccc(S(=O)(=O)O)c3cc(S(=O)(=O)O)cc(S(=O)(=O)O)c23)cc1NC(=O)c1cccc(NC(=O)Nc2cccc(C(=O)Nc3cc(C(=O)Nc4ccc(S(=O)(=O)O)c5cc(S(=O)(=O)O)cc(S(=O)(=O)O)c45)ccc3C)c2)c1`: the compound was classed as inactive. `Cc1nc(C2CCCCC2)c(-c2ccc(S(N)(=O)=O)c(F)c2)o1`: the compound was classed as inactive. Still for that read-out and setting: next, `COc1cc(C)nc(-n2nc(C)cc2OC)n1`: “inactive”.

In the case of `Cc1coc2ccccc2c1=O`, the compound was called inactive.
